From PubChem
Most compounds without a hit are left out; they make up all but 4% or so of the library.
FAS-TE inh: blocks the thioesterase domain of human fatty acid synthase | AID 602261 | recombinant FAS-TE, OMFH fluorogenic substrate, fluorescence endpoint | 0.67% of 360,000 active | inhibition, % at 15 µM | P49327;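 active = compounds whose normalised, plate-corrected inhibition of enzyme fluorescence in the single-dose primary screen is 50% or more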;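 also: 0% = DMSO with enzyme and 100% = substrate without enzyme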
Target sequence (P49327 whole entry, looked up, the tested form may be a part): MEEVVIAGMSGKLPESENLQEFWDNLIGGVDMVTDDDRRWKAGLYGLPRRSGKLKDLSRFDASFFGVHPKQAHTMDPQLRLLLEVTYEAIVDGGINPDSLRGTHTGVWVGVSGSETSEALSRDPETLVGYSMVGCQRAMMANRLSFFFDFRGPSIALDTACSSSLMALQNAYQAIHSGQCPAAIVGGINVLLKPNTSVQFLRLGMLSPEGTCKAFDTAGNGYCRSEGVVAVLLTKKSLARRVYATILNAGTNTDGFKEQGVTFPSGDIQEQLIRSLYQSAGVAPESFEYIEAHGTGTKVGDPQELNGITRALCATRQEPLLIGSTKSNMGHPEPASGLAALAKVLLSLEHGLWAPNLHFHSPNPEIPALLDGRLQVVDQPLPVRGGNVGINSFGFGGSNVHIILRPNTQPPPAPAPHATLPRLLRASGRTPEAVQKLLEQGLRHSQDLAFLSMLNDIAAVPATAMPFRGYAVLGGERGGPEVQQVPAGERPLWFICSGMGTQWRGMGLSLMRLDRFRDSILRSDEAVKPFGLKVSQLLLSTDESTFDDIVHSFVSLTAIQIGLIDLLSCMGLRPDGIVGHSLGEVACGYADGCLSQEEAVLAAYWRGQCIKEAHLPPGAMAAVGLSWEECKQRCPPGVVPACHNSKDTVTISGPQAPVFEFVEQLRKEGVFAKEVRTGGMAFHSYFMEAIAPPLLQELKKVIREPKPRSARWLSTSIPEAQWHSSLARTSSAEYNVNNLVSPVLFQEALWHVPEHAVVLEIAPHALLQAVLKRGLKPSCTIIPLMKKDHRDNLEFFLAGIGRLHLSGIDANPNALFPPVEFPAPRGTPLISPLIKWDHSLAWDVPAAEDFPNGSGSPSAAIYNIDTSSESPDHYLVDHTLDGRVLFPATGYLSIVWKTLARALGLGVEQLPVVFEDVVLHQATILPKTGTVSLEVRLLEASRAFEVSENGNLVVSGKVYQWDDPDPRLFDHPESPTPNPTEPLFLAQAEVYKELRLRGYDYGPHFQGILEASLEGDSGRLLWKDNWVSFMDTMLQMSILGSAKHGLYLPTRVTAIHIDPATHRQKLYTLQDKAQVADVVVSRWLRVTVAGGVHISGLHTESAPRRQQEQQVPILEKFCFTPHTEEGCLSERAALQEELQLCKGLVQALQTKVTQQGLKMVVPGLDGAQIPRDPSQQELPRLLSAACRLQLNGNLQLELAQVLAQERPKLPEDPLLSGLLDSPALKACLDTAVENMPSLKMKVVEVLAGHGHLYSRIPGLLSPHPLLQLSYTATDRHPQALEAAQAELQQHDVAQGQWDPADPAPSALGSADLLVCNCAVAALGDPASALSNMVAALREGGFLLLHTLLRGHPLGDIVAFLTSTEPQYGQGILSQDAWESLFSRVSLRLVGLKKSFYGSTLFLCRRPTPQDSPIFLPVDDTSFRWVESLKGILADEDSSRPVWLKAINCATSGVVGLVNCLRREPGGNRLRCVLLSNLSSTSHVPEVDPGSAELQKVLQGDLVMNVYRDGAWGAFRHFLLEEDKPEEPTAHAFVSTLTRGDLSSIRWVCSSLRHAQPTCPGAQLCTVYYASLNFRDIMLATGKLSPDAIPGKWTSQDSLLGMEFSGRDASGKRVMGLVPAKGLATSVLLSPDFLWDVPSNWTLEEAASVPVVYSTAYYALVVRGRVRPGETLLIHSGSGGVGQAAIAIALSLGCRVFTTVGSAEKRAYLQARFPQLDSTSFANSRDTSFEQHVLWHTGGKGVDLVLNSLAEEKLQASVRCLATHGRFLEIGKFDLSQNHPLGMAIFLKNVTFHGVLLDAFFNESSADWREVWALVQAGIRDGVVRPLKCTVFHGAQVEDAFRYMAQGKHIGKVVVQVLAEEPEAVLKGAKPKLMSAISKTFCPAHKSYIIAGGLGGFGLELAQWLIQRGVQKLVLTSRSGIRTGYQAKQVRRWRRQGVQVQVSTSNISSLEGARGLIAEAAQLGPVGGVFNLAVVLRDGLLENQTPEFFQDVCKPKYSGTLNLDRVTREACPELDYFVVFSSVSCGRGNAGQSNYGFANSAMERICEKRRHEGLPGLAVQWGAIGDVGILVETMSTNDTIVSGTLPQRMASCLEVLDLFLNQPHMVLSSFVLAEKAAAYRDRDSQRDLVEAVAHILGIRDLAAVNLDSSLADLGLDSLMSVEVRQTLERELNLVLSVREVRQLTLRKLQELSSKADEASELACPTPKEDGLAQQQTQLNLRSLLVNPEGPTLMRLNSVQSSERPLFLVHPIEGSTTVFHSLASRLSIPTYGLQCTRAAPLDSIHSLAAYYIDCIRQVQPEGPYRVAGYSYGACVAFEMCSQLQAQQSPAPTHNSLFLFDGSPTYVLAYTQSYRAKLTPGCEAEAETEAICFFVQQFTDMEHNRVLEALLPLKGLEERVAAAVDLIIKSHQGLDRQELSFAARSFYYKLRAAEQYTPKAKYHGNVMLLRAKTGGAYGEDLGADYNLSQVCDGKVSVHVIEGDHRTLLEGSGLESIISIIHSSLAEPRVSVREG
ADAM17 inh: inhibits human ADAM17; P78536; recombinant ADAM17, EDANS/DABCYL FRET peptide cleavage; inhibition, % at 6.95 µM; 0.83% of 370,000 active; AID 720648;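 active = inhibition above the mean of compounds lying between control limits plus 3 SD, set per campaign, cut at about 8.5% in these data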;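 also: 0% = DMSO-only wells as the low control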
GRIN3A LBD mod: modulates the human NR3A ligand-binding domain; NR3A LBD differential scanning fluorimetry, Tm shift; 0% = protein alone, 100% = glycine-bound protein; Tm shift relative to glycine control, % at 25 µM; 2.5% of 340,000 active;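 active = melting temperature shift of at least 10% of the positive control shift, at one fixed dose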
aDG glyco act: alpha-DG glycosylation activation; Pro5-aDG cells, alpha-DG glycosylation AlphaScreen (IIH6); 0% Pro5, 100% B10-LARGE cell signal; activation, % at 10 µM; 0.22% of 360,000 active; AID 624168;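 active = activation of at least 8% versus controls, or a plate z-score of at least 8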;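 also: Pro5 are CHO cells carrying HIG-tagged alpha-DG that lacks glycosylation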
ADAM10 inh: inhibits human ADAM10. O14672. recombinant ADAM10, EDANS/DABCYL FRET peptide cleavage, 3 h. inhibition, % at 7 µM. 0.62% of 370,000 active;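 active = inhibition above a per-campaign cutoff equal to the mean of compounds falling between control-based bounds plus 3 SD, cut at about 20% in these data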;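 also: 0% = DMSO wells while the 100% control is not disclosed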
ADAM10 ctr: counter-screen for ADAM17 exosite inhibitors: inhibitors of human ADAM10. AID 743256. 47% of 2,900 active. inhibition, % at 6.95 µM. recombinant ADAM10, EDANS/DABCYL FRET peptide cleavage, 3 h. shares compounds with ADAM17 inh;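 active = mean inhibition over the triplicate runs exceeds the activity threshold set in the earlier primary screen, cut at about 20% in these data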;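 also: 0% = DMSO wells and 100% = marimastat wells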
ADAM17 confirm: human ADAM17 inhibition, confirmation | 65% of 2,900 active | shares compounds with ADAM17 inh | inhibition, % at 6.95 µM | recombinant ADAM17, EDANS/DABCYL QFRET peptide cleavage;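 active = mean inhibition across replicates above the hit cutoff set in the primary screen, cut at about 8.5% in these data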;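 also: 0% = DMSO wells and 100% = marimastat wells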
* = called active by the depositor; · = no result shown.

SMILES | FAS-TE inh | ADAM17 inh | GRIN3A LBD mod | aDG glyco act | ADAM10 inh | ADAM10 ctr | ADAM17 confirm
CN(Cc1ccccc1)C(=O)c1ccc(NC(=O)Cc2ccc(NC(=O)C3CCN(C(=O)C4CCCC4)CC3)cc2)cc1 | -3.6 | 9.1* | -3.3 | 0.0 | 2.6 | 33.1* | 9.2*
O=C(Nc1cccnc1)C1CCN(S(=O)(=O)c2cccs2)CC1 | -3.3 | -3.0 | -2.3 | -0.1 | -2.9 | · | ·
CCOC(=O)C1=CN(Cc2cccc(F)c2)S(=O)(=O)NC1c1ccc2ccccc2c1 (stereo not given) | 23.3 | 9.8* | 7.9 | 0.1 | 19.7 | 14.7 | 11.3*
CCn1c(CNC(=O)COc2ccc(C(C)C)cc2)nnc1SCC(=O)Nc1cc(F)ccc1C | 12.3 | 11.7* | -41.0 | 0.2 | 12.5 | 0.8 | 3.9
CC(=O)NC12CC3CC(C1)CC(C(=O)Nc1nc4ccc(F)cc4s1)(C3)C2 | 2.6 | 8.6* | -3.0 | -0.1 | -3.8 | -1.6 | 1.7
O=C1N[C@@H](Cc2c[nH]c3ccccc23)COC(=O)[C@@H](Cc2ccc(F)cc2)CC/C=C/C[C@@H]1CC(=O)N(CCO)Cc1ccccc1 | 25.5 | 10.0* | -0.5 | -0.1 | 18.1 | 58.8* | 27.9*
CC(=O)Nc1ccc(OCC(=O)c2cc(C)ccc2C)cc1 | -3.6 | 5.5 | 1.3 | 0.0 | 7.5 | · | ·
Cc1ccnc(NC(=O)c2ccc3c(c2)NC(=O)C(C)S3)c1 (stereo not given) | -3.3 | 0.4 | 0.9 | -0.1 | 5.3 | · | ·
O=S(=O)(c1ccc2nc(Cc3ccccc3)[nH]c2c1)N1CCOCC1 | -6.9 | 8.8* | 0.6 | 0.1 | 17.5 | 12.9 | 6.3
N#Cc1nc(COc2cccc(Cl)c2)oc1NCc1ccncc1 | -8.7 | 0.9 | -2.7 | -0.1 | -2.2 | · | ·
C[C@H](CO)N1C[C@H](C)[C@@H](CN(C)Cc2ccc3c(c2)OCO3)Oc2cc(Br)ccc2S1(=O)=O | 19.5 | 8.9* | · | 0.2 | 11.8 | 25.3* | 14.0*
CC(C)CC#Cc1ccc2c(c1)O[C@H](CN(C)C(=O)Nc1ccccc1)[C@@H](C)CN([C@H](C)CO)S2(=O)=O | -1.9 | 2.4 | · | -0.1 | 2.0 | · | ·
O=C(NCCOCC(F)(F)C(F)F)c1cc(F)c(F)cc1Cl | -2.8 | 8.7* | -0.5 | 0.1 | 8.7 | -7.4 | 1.5
CCN1CCN(c2cc(SC(C)C)nc(-c3ccc(OC)cc3)n2)CC1 | 13.4 | 13.3* | 2.2 | 2.6 | 14.4 | 23.3* | 15.1*
O=C(COc1ccccc1)N/N=C/c1ccc([N+](=O)[O-])o1 | 1.4 | -0.7 | -2.8 | 4.8 | -13.8 | · | ·
Cc1ccc(S(=O)(=O)N2CCN(C(=O)COC(=O)c3ccc([N+](=O)[O-])o3)CC2)c(C)c1 | 11.2 | -3.2 | -1.7 | -0.2 | 0.6 | · | ·
Cc1ccc(C2=NNC(=O)C(P(=O)(c3ccccc3)c3ccccc3)C2)cc1 (stereo not given) | -4.9 | 9.4* | 0.3 | 0.1 | 1.7 | 7.2 | 4.2
CCCc1cc(=O)[nH]c(SCC(=O)Nc2nc(-c3ccccc3)cs2)n1 | -6.1 | 2.9 | -10.1 | -0.1 | -3.5 | · | ·
O=C(O)CCc1ccc(-c2ccc(Cl)cc2)n1CC(=O)O | -1.7 | -21.4 | 0.1 | 0.0 | -58.1 | · | ·
COc1ccccc1-c1csc(C(O)(c2ccccc2)C(F)(F)F)n1 (stereo not given) | 22.1 | 10.3* | · | -0.2 | 16.6 | 33.6* | 19.0*
Cc1cc(C)cc(C(=O)NCC(=O)OCC(=O)N2CCN(S(=O)(=O)c3ccc4ccccc4c3)CC2)c1 | 14.1 | 10.1* | 6.0 | -0.1 | 14.5 | 26.3* | 12.3*
CC(=O)N1CC(C)Sc2ccc(S(=O)(=O)NCCc3ccc(C)cc3)cc21 (stereo not given) | 9.7 | 9.3* | 0.1 | 0.9 | 11.1 | 1.0 | 5.9
O=C(NC(=S)Nc1ccc(NC(=O)c2ccco2)cc1)c1ccccc1 | -5.8 | 2.6 | 2.1 | -0.1 | 0.4 | · | ·
O=C(CSc1nc2cc(Cl)ccc2s1)c1cc2ccccc2o1 | 21.1 | 12.4* | -2.6 | 0.3 | 17.1 | 4.8 | 4.7
COc1ccc(CNC(=O)C(c2ccncc2)N(C(=O)Cc2cccs2)c2cccnc2)cc1 (stereo not given) | -6.0 | -2.3 | 1.3 | 0.0 | -2.8 | · | ·
SMILES | FAS-TE inh | ADAM17 inh | GRIN3A LBD mod | aDG glyco act | ADAM10 inh | ADAM10 ctr | ADAM17 confirm
Cc1ccc(S(=O)(=O)N2C[C@@H](C)[C@]3(C2)[C@H](O)[C@H](OC(=O)NCc2ccccc2F)C[C@H]2C(=O)N(c4ccccc4)C(=O)[C@H]23)cc1 | 28.5 | 9.2* | · | 0.1 | 13.8 | 36.8* | 20.0*
O=C(C(=Cc1ccccc1)c1ccccc1)c1ccccc1 | 42.0 | 3.3 | · | -0.2 | 15.6 | · | ·
COc1ccc(Nc2oc(COc3ccc(Cl)cc3)nc2C#N)cc1 | 28.0 | 13.5* | 1.7 | 0.2 | 25.6* | 30.8* | 17.6*
Cc1ccc(-n2c(SCC(=O)Nc3cccc4ccccc34)nnc2-c2cccs2)cc1 | · | 2.5 | · | · | 6.1 | · | ·
CC[C@@]12C(=O)N(c3cccc(C)c3)C(=O)N1[C@H](c1ccc(Br)cc1)[C@@H]1C(=O)N(C(C)(C)C)C(=O)[C@@H]12 | 24.3 | 2.2 | -11.8 | 0.8 | 13.7 | · | ·
CC[C@@H]1C(c2cccc(C)c2)=NN(c2ccccc2)[C@H]1C(=O)N1CCOC1=O | 16.2 | -17.4 | -1.1 | 1.9 | -68.0 | · | ·
COC(=O)[C@]12C[C@H](CC(=O)NCCc3ccccc3OC)C(=O)N(Cc3ccccc3)C1=C[C@H](C1CCCC1)O[C@@H]2C | · | 4.2 | · | · | 11.5 | · | ·
O=C1c2cccc3cccc(c23)C(=O)N1CC1CCCO1 (stereo not given) | -6.3 | -96.1 | 0.0 | -0.3 | -262.4 | · | ·
N#Cc1ccc(C23CC4(C2)[C@H](CN(Cc2ccc(-c5ccccc5)cc2)[C@@H]4c2ccccc2)C3c2ccc(Cl)nc2)cc1 (stereo not given in full) | 27.6 | 12.6* | -1.8 | 0.4 | 18.3 | -1.1 | 4.5
CC1(Cc2cccc(F)c2)C(=O)Nc2ccc(S(=O)(=O)NC3CCCCC3)cc21 (stereo not given) | 12.5 | 2.9 | · | 0.2 | 7.2 | · | ·
O=C(CN1CCN(Cc2ccc3c(c2)OCO3)CC1)Nc1cc(S(=O)(=O)N2CCCC2)ccc1Cl | 35.7 | -0.8 | -4.1 | 0.4 | 0.3 | · | ·
COc1cc(F)ccc1-c1csc(C(C)(O)c2ccccc2)n1 (stereo not given) | 16.0 | 10.1* | · | 0.1 | 18.3 | 23.8* | 11.4*
C#Cc1ccc([C@@H]2C=C(C(=O)Nc3ccccc3)O[C@H](OCC)[C@H]2CCCO)cc1 | 3.7 | 10.8* | -14.0 | 0.6 | 16.4 | 11.2 | 7.6
CO/N=C/NC(=O)NOCc1ncc(C(F)(F)F)cc1Cl | -6.9 | 4.7 | -0.9 | 0.2 | 1.0 | · | ·
O=C(Nc1ccc(N2CCCC2)cc1)c1cccc(Cl)c1 | 1.3 | 6.3 | 1.9 | 0.1 | 6.9 | · | ·
O=C(CCCC(=O)OCC(=O)c1cccs1)Nc1ccc(Oc2ccccc2)cc1 | 14.5 | 8.9* | -5.6 | -0.3 | 9.0 | 9.5 | 4.7
O=S(=O)(c1ccc2oc(=S)[nH]c2c1)N1CCCCC1 | -0.9 | -0.3 | -0.9 | 0.0 | 1.7 | · | ·
COc1cccc(/C(O)=C/c2nc3ccc(C(=O)NCCc4cccc(C)c4)cc3[nH]c2=O)c1 | -11.8 | -19.2 | -3.2 | 0.1 | -74.5 | · | ·
